Several values for one entry are separate records, joined by “and”; a condition that tells them apart may be missing. Equal values may be shown once. Some compounds were tested as several samples or in several runs, with calls that do not always agree. Activity calls are given as the source filed them. How the source made its calls: active means hit-call score of the fitted dose curve at least 0.9, where 1 is the maximum; inactive means score below 0.9.
Tests used:
[1] = ATG_GLI_CIS: Attagene CIS-FACTORIAL HepG2 Assay for human Zinc Finger Protein GLI1 (AID 2282945); settings: HepG2, Attagene cis-factorial reporter mRNA, GLI element; actives raise or lower the signal
Method in brief: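 Transiently transfected HepG2 cells report endogenous transcription factor activity via cis-element-driven reporter units. After 24 h compound exposure, reporter mRNA was measured by RT-PCR with capillary electrophoresis; bidirectional fitting against DMSO baseline.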

[2] = biological target: Bile acid receptor (Homo sapiens) (UniProt Q96RI1); experiment: ATG_IR1_CIS: Attagene CIS-FACTORIAL HepG2 Assay for human Nuclear Receptor Subfamily 1 Group H Member 4 (NR1H4), IR1 submotif (AID 2282946); settings: IR1 reporter transcription, actives raise or lower the signal
Method in brief: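 HepG2 cells transiently transfected with multiple cis-promoter-driven reporter units to measure endogenous transcription factor activity; 24 h exposure. Reporter mRNA read by RT-PCR, FAM labelling, HpaI digestion and capillary electrophoresis. Bidirectional fit versus DMSO.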

[3] = ATG_GRE_CIS: Attagene CIS-FACTORIAL HepG2 Assay for human Glucocorticoid Response Elements (GRE) (AID 2282947); settings: HepG2 GRE cis-reporter, Attagene multiplex mRNA; actives raise or lower the signal
Method in brief: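 Endogenous transcription factor activity is read through cis-element reporter constructs transiently transfected into HepG2 cells. After 24 h treatment, labelled RT-PCR products are resolved by capillary electrophoresis; DMSO sets baseline for bidirectional curve fitting.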

[4] = ATG_ISRE_CIS: Attagene CIS-FACTORIAL HepG2 Assay for human Interferon Regulatory Factor 1 (IRF1) binding to an Interferon-Stimulated Response Element (ISRE) (AID 2282948); settings: HepG2 ISRE cis-reporter (Attagene), mRNA transcription readout; actives raise or lower the signal
Method in brief: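 Quantitation relies on labelled RT-PCR fragments separated by capillary electrophoresis. Human HepG2 cells bearing cis-promoter reporter constructs were treated 24 h; DMSO served as baseline for bidirectional fitting.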

[5] = ATG_M_32_CIS: Attagene CIS-FACTORIAL HepG2 Assay for M32 Transcription Factor (Internal Marker) (AID 2282949); settings: HepG2 Attagene cis-factorial M32 reporter, mRNA; actives raise or lower the signal;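 further: background control marker of the multiplexed CIS panel rather than a real target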
Method in brief: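 Internal background marker read-out: RT-PCR/capillary electrophoresis fluorescence of reporter transcripts from transiently transfected HepG2 cells after 24 h chemical exposure. Activity fitted bidirectionally relative to DMSO negative control.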

[6] = biological target: Hypoxia-inducible factor 1-alpha (Homo sapiens) (UniProt Q16665); experiment: ATG_HIF1a_CIS: Attagene CIS-FACTORIAL HepG2 Assay for human Hypoxia Inducible Factor 1 (HIF1A) (AID 2282951); settings: HepG2 Attagene cis-factorial HIF1a reporter transcription; actives raise or lower the signal
Method in brief: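 Activity is fitted in both directions relative to DMSO. Reporter transcripts are read by RT-PCR, fluorescent primer extension and capillary electrophoresis after 24 h chemical treatment. The cells are HepG2 carrying transiently transfected cis-element-driven reporter units responding to endogenous factors.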

[7] = biological target: Hepatocyte nuclear factor 6 (Homo sapiens) (UniProt Q9UBC0); experiment: ATG_HNF6_CIS: Attagene CIS-FACTORIAL HepG2 Assay for human Hepatocyte Nuclear Factor 6 (HNF6) (AID 2282952); settings: HepG2 Attagene cis-factorial HNF6 reporter transcription; actives raise or lower the signal
Method in brief: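 Multiplexed mRNA reporter assay in transfected HepG2; 24 h dosing; RT-PCR plus capillary electrophoresis fluorescence; DMSO-referenced bidirectional curve fitting.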

[8] = biological target: Heat shock factor protein 1 (Homo sapiens) (UniProt Q00613); experiment: ATG_HSE_CIS: Attagene CIS-FACTORIAL HepG2 Assay for human Heat Shock Transcription Factor 1 (HSE) (AID 2282953); settings: HepG2 HSE cis-reporter, Attagene RNA transcription; actives raise or lower the signal
Method in brief: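 Read-out: fluorescence of reporter-specific RT-PCR fragments separated by capillary electrophoresis. HepG2 carrying transfected cis-element reporter units; 24 h dosing; activity fitted in both directions relative to DMSO baseline.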

[9] = ATG_MRE_CIS: Attagene CIS-FACTORIAL HepG2 Assay for human Metal Responsive Element (MRE) (AID 2282954); settings: HepG2 MRE cis-reporter transcription, Attagene multiplex; actives raise or lower the signal
Method in brief: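 Fluorescent reporter fragments separated by capillary electrophoresis give mRNA induction for the MRE unit after 24 h treatment of transfected HepG2 cells. Endogenous transcription-factor activity is read; DMSO serves as negative control and baseline.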

[10] = ATG_PBREM_CIS: Attagene CIS-FACTORIAL HepG2 Assay for human Phenobarbital-responsive Enhancer Module (PBREM) (AID 2282955); settings: HepG2 PBREM cis-reporter, Attagene multiplexed transcription; actives raise or lower the signal
Method in brief: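 Endogenous transcription factor activity was read from reporter transcripts in transiently transfected human HepG2 liver cells after 24 h dosing. RT-PCR products were fluorescently labelled, HpaI-cut and sized by capillary electrophoresis; activity fitted bidirectionally against DMSO baseline.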

[11] = biological target: Paired box protein Pax-6 (Homo sapiens) (UniProt P26367); experiment: ATG_Pax6_CIS: Attagene CIS-FACTORIAL HepG2 Assay for human Paired Box 6 (PAX6) (AID 2282956); settings: HepG2 CIS-FACTORIAL PAX6 reporter transcription, RNA readout; actives raise or lower the signal
Method in brief: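 After twenty-four hours of chemical exposure, transfected HepG2 cells are harvested for RNA. Cis-promoter reporter transcripts are amplified, fluorescently labelled and sized by capillary electrophoresis, with gain and loss of signal scored against DMSO.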

[12] = ATG_PXRE_CIS: Attagene CIS-FACTORIAL HepG2 Assay for human Pregnane X Receptor Element (PXRE) (AID 2282957); settings: HepG2 Attagene CIS-FACTORIAL PXRE reporter, mRNA; actives raise or lower the signal
Method in brief: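 Cells: HepG2, transiently transfected reporter units under cis promoter control. Exposure: 24 h. Detection: reporter mRNA via RT-PCR/CE fluorescence; bidirectional fitting, DMSO-referenced.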

[13] = ATG_PPRE_CIS: Attagene CIS-FACTORIAL HepG2 Assay for human Peroxisome Proliferator-activated Response Element (PPRE) (AID 2282958); settings: HepG2 PPRE cis-element reporter, Attagene transcription factor profiling; actives raise or lower the signal
Method in brief: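 Endogenous PPRE-driven transcription is measured in HepG2 cells carrying transfected multi-reporter constructs. Reporter transcripts are quantified by RT-PCR, HpaI digestion and capillary electrophoresis 24 h after dosing. DMSO baseline, bidirectional fit.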

[14] = ATG_RORE_CIS: Attagene CIS-FACTORIAL HepG2 Assay for human RAR-related Orphan Receptor Element (RORE) (AID 2282959); settings: HepG2 Attagene cis-factorial RORE reporter, mRNA; actives raise or lower the signal
Method in brief: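 RORE reporter transcripts reflecting endogenous factor activity were read after 24 h compound exposure of transfected HepG2 cells, using reverse transcription, PCR, fluorescent labelling and capillary electrophoresis sizing. Gain or loss fitted against DMSO.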

[15] = ATG_Sox_CIS: Attagene CIS-FACTORIAL HepG2 Assay for human SRY-box transcription factor (SOX) (AID 2282960); settings: HepG2 Attagene cis-factorial SOX reporter, mRNA; actives raise or lower the signal
Method in brief: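 Reporter transcripts, measured by RT-PCR and capillary electrophoresis of labelled fragments, report endogenous SOX transcription factor activity. Transiently transfected human HepG2 cells receive chemical for 24 h; changes in either direction are fitted relative to DMSO.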

[16] = biological target: Transcription factor Sp1 (Homo sapiens) (UniProt P08047); experiment: ATG_Sp1_CIS: Attagene CIS-FACTORIAL HepG2 Assay for human Specificity Protein 1 (Sp1) (AID 2282961); settings: HepG2 Sp1 cis-reporter transcription, actives raise or lower the signal
Method in brief: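 Read-out is reporter transcript level, measured by RT-PCR and fluorescent capillary electrophoresis after 24 h chemical treatment. System: transiently transfected HepG2 cells reporting endogenous transcription factor activity; gain or loss fitted against DMSO baseline.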

[17] = ATG_SREBP_CIS: Attagene CIS-FACTORIAL HepG2 Assay for human Sterol Regulatory Element Binding (SREBP) (AID 2282962); settings: HepG2 Attagene cis-factorial SREBP reporter, mRNA; actives raise or lower the signal
Method in brief: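 Twenty-four hours after chemical dosing of transfected HepG2 cultures, reporter RNA was converted to cDNA, amplified, end-labelled with 6-FAM and resolved by capillary electrophoresis. Responses were fitted relative to DMSO.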

[18] = biological target: Signal transducer and activator of transcription 3 (Homo sapiens) (UniProt P40763); experiment: ATG_STAT3_CIS: Attagene CIS-FACTORIAL HepG2 Assay for human Signal Transducer and Activator of Transcription 3 (STAT3) (AID 2282963); settings: HepG2, Attagene cis-factorial STAT3 reporter transcription; actives raise or lower the signal
Method in brief: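 Values derive from bidirectional fits relative to DMSO of reporter mRNA levels, measured by RT-PCR with capillary electrophoresis, in HepG2 cells carrying transiently transfected cis-regulated reporter units and exposed 24 h.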

[19] = ATG_TA_CIS: Attagene CIS-FACTORIAL HepG2 Assay for human TA Basal Promoter (AID 2282964); settings: HepG2 Attagene CIS-factorial TA basal promoter reporter; actives raise or lower the signal
Method in brief: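 Transfected HepG2, 24 h compound exposure; RNA → RT-PCR → FAM primer extension → HpaI cut → CE fluorescence. Gain/loss-of-signal fitted against DMSO negative control. Background-control readout.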

[20] = ATG_M_06_CIS: Attagene CIS-FACTORIAL HepG2 Assay for M06 Transcription Factor (Internal Marker) (AID 2282950); settings: HepG2 Attagene CIS-FACTORIAL M06 internal marker reporter; actives raise or lower the signal
Method in brief: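 Terse: HepG2, transient MRTU transfection (FuGene 6), 24 h dosing; total RNA, oligo(dT) RT, PCR, FAM label, HpaI cut, capillary electrophoresis; bidirectional fit vs DMSO baseline; background-control endpoint.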

Measured: AC50

Hepatocyte nuclear factor 6 (Homo sapiens), sequence (Q9UBC0 whole entry, looked up): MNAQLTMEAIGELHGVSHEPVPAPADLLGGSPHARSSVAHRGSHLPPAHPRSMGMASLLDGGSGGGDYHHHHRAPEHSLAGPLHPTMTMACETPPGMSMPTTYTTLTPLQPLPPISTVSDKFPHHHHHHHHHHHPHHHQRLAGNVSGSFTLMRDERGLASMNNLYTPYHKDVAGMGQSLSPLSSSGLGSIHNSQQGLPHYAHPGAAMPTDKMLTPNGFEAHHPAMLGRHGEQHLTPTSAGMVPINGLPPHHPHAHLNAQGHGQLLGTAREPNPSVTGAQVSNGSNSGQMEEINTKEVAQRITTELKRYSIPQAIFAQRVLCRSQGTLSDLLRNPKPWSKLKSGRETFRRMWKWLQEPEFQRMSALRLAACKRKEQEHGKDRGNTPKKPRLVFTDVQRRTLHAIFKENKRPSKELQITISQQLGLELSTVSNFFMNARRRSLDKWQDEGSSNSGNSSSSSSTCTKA
Bile acid receptor (Homo sapiens), sequence (Q96RI1 whole entry, looked up): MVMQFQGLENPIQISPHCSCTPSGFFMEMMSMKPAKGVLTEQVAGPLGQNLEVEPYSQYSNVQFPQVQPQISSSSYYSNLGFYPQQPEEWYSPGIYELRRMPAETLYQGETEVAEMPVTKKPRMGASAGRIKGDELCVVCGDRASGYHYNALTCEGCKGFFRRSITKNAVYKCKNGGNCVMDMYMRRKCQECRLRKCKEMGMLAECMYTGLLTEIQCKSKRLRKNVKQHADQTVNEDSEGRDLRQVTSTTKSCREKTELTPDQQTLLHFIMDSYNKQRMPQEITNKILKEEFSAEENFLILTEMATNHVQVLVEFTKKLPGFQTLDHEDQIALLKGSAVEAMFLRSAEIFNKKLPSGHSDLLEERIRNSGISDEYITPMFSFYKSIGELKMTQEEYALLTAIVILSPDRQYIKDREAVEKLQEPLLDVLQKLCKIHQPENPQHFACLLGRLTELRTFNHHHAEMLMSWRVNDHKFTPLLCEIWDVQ
Hypoxia-inducible factor 1-alpha (Homo sapiens), sequence (Q16665 whole entry, looked up): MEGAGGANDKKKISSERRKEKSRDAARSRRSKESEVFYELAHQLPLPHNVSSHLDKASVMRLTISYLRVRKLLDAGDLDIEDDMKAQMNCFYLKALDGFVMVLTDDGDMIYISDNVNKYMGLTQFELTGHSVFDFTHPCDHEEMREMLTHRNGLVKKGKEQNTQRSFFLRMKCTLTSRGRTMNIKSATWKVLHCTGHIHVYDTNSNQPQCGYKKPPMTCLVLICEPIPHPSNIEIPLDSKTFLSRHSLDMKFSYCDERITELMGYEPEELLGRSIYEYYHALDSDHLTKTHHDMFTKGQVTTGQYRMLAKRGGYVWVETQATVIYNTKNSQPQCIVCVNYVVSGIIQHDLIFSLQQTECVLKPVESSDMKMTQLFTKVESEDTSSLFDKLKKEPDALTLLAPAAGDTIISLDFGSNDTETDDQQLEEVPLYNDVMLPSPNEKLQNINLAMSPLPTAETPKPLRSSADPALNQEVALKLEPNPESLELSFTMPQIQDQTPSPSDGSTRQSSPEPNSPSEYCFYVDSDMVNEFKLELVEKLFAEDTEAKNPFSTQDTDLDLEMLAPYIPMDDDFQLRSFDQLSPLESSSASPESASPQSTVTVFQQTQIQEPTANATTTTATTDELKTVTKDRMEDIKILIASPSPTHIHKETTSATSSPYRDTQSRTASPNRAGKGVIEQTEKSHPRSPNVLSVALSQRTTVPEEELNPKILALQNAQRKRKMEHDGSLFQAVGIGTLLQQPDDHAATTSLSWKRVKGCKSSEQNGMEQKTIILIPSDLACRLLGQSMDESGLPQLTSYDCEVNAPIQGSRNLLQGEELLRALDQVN
Transcription factor Sp1 (Homo sapiens), sequence (P08047 whole entry, looked up): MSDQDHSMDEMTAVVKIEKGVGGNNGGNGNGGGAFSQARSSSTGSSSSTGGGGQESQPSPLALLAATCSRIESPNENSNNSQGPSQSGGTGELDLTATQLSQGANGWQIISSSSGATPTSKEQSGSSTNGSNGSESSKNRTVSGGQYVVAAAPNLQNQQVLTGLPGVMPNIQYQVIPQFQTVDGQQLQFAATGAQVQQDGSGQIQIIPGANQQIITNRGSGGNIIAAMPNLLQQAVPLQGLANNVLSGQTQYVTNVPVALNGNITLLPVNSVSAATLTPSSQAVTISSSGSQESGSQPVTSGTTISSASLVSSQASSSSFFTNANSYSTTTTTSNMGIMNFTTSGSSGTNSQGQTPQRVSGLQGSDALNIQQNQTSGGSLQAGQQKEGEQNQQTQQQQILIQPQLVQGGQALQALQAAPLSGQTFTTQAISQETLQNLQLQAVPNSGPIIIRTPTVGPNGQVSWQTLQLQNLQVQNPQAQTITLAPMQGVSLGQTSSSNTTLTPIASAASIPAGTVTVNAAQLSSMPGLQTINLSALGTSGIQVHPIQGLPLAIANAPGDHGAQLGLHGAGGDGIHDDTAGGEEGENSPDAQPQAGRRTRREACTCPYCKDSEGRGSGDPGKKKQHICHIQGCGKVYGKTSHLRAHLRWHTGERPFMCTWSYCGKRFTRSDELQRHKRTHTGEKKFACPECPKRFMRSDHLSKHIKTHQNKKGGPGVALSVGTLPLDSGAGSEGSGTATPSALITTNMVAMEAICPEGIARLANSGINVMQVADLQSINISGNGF
Signal transducer and activator of transcription 3 (Homo sapiens), sequence (P40763 whole entry, looked up): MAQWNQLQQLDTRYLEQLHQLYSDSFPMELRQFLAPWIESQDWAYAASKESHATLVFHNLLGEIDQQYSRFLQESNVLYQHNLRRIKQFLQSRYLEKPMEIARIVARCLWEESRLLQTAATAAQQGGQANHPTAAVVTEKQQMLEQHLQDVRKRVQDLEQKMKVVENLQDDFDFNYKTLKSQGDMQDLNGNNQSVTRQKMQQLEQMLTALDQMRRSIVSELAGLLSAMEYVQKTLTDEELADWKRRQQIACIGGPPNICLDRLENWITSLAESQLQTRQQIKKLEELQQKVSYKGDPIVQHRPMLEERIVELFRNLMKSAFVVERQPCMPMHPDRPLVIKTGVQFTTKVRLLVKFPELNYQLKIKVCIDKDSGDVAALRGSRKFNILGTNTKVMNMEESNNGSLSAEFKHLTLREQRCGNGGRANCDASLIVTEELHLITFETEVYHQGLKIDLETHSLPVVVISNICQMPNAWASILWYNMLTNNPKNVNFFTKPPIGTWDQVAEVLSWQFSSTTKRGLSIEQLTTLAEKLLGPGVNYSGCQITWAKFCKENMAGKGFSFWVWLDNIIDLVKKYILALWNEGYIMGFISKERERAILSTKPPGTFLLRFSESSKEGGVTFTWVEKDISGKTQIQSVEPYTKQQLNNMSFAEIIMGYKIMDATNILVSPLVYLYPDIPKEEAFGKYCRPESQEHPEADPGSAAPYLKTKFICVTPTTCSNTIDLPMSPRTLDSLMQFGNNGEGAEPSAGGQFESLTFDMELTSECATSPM
Paired box protein Pax-6 (Homo sapiens), sequence (P26367 whole entry, looked up): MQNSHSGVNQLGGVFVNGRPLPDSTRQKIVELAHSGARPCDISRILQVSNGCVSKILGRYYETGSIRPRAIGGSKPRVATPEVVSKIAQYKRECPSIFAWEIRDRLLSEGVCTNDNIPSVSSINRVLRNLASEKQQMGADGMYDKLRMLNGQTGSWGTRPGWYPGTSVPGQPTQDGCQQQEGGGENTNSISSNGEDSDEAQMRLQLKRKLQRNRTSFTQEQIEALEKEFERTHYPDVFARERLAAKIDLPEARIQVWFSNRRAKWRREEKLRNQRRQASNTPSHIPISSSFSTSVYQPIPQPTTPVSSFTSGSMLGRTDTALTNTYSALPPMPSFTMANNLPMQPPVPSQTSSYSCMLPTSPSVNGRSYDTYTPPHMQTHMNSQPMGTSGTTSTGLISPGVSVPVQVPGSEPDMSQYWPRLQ
Heat shock factor protein 1 (Homo sapiens), sequence (Q00613 whole entry, looked up, the tested form may be a part): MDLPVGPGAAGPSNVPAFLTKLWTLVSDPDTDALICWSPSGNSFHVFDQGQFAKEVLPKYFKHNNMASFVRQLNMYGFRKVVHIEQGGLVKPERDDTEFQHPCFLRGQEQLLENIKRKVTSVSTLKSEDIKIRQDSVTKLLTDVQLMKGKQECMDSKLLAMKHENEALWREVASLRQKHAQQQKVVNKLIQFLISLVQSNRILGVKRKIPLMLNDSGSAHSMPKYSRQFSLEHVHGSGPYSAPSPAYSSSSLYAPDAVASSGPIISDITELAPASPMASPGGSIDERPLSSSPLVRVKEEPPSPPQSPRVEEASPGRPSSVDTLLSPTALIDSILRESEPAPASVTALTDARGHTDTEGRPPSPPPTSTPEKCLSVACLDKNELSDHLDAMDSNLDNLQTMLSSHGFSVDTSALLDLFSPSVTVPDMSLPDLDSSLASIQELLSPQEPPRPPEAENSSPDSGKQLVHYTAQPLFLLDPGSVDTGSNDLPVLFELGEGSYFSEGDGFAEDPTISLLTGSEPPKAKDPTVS

COc1ccc([N+](=O)[O-])cc1N
not listed: [20]
inactive: all other assays above

OCCC(F)(F)C(F)(F)C(F)(F)C(F)(F)C(F)(F)C(F)(F)C(F)(F)C(F)(F)F
inactive: [1] | [4] | [5] | [6] | [7] | [14] | [17] | [18] | [19]
active: [1] 59.2 µM | [4] 150 µM | [7] 171 µM | [8] 55.7 µM and 234 µM | [9] 47.3 µM and 150 µM | [10] 52.5 µM and 222 µM | [12] 52.1 µM and 98.7 µM | [14] 25.7 µM | [15] 33.4 µM and 150 µM | [16] 48.4 µM and 150 µM | [17] 222 µM

CCCCCCCCCCCCN1CCCC1=O
active: [12] 4.43 µM
not listed: [11]
inactive: all other assays above

CCCCC[C@H](O)CC(=O)CCc1ccc(O)c(OC)c1
active: [2] 149 µM | [12] 18.1 µM | [16] 166 µM
not listed: [11]
inactive: all other assays above

N#C[C@@H]1CC(F)(F)CN1C(=O)CNC1CC2CCC(C1)N2c1ncccn1 (some centres not stated)
active: [12] 75.6 µM
not listed: [10] | [11]
inactive: all other assays above

Nc1cccc2c(N)cccc12
not listed: [20]
inactive: all other assays above

OCCC(F)(F)C(F)(F)C(F)(F)C(F)(F)C(F)(F)C(F)(F)F
inactive: [1] | [2] | [3] | [4] | [5] | [6] | [7] | [8] | [9] | [10] | [11] | [12] | [13] | [14] | [15] | [16] | [17] | [18] | [19]
active: [2] 187 µM | [3] 133 µM | [4] 100 µM | [5] 100 µM | [8] 100 µM | [9] 147 µM | [11] 176 µM | [17] 100 µM

CCCCCCCCCCCCCCCS(=O)(=O)Oc1ccccc1
active: [12] 0.778 µM
not listed: [13]
inactive: all other assays above

CC(=O)NC1(c2cccc(F)c2)CCN(CC[C@@]2(c3ccc(Cl)c(Cl)c3)CN(c3ccccc3)C(=O)CO2)CC1
active: [1] 50.7 µM | [6] 8.61 µM | [8] 51.6 µM | [9] 45.5 µM | [10] 56.2 µM | [12] 1.42 µM | [13] 55.6 µM | [14] 50.2 µM | [15] 55.9 µM | [16] 44.4 µM | [17] 8.79 µM | [19] 16.8 µM
inactive: [2] | [3] | [4] | [5] | [20] | [7] | [18]

CC#C[C@]1(O)CC[C@H]2[C@@H]3CCC4=CC(=O)CCC4=C3[C@@H](c3ccc(N(C)C)cc3)C[C@@]21C
inactive: [1] | [2] | [3] | [5] | [20] | [7] | [10] | [15] | [16] | [17] | [18] | [19]
active: [1] 100 µM and 134 µM | [2] 8.96 µM and 9.17 µM and 10.6 µM | [3] 26.7 µM | [6] 8.4 µM [middle of 4 runs] | [9] 21.3 µM [middle of 4 runs] | [10] 11.5 µM and 4.77 µM and 13 µM | [12] 1.03 µM [middle of 4 runs] | [14] 6.68 µM [middle of 4 runs] | [16] 122 µM and 27.5 µM | [17] 23.9 µM and 91.2 µM and 31.7 µM | [19] 9.11 µM and 8.72 µM and 27.2 µM

O=C(/C=C/c1ccc(O)cc1)CC(=O)/C=C/c1ccc(O)cc1
active: [2] 29 µM | [4] 8.84 µM | [8] 20.3 µM | [9] 10.8 µM | [11] 14.6 µM | [14] 2.56 µM | [15] 25.7 µM
inactive: all other assays above
